The full list was thinned out, with the strongest signals kept by preference.
Columns and labels:
Test in all cases: glycan array binding signal (z-score within array); higher = stronger binding
Details in all cases: glycan notation: IUPAC condensed, linker removed
[1] = biological target: Gal3S(b1-4)Glc6S
Outline: (§1)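 The Consortium for Functional Glycomics database supplied 3228 glycan arrays, of which those lacking an available protein sequence were dropped. The binding signal, a within-array Z-score, was averaged across arrays of the same protein sequence and across linkers. Negative scores can be read as non-binding.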

[2] = biological target: Gal3S6S(b1-4)GlcNAc6S
Outline: as §1

[3] = biological target: GalNAc(b1-4)Gal(b1-4)Glc
Outline: as §1

[4] = biological target: GalNAc(b1-4)GlcNAc(b1-2)Man(a1-3)[GalNAc(b1-4)GlcNAc(b1-2)Man(a1-6)]Man(b1-4)GlcNAc(b1-4)GlcNAc
Outline: as §1

[5] = biological target: Glc(a1-6)Glc(a1-6)Glc(a1-6)Glc
Outline: as §1

[6] = biological target: GlcNAc(a1-4)Gal(b1-4)GlcNAc(b1-3)Gal(b1-4)[Fuc(a1-3)]GlcNAc(b1-3)Gal(b1-4)[Fuc(a1-3)]GlcNAc
Outline: as §1

[7] = biological target: GlcNAc(b1-2)Gal(b1-3)GalNAc
Outline: as §1

[8] = biological target: GlcNAc(b1-2)[GlcNAc(b1-4)]Man(a1-3)[GlcNAc(b1-4)][GlcNAc(b1-2)[GlcNAc(b1-6)]Man(a1-6)]Man(b1-4)GlcNAc(b1-4)GlcNAc
Outline: as §1

[9] = biological target: GlcNAc(b1-3)Gal(b1-4)GlcNAc(b1-3)Gal(b1-4)GlcNAc(b1-3)Gal(b1-4)GlcNAc(b1-2)[GlcNAc(b1-3)Gal(b1-4)GlcNAc(b1-3)Gal(b1-4)GlcNAc(b1-3)Gal(b1-4)GlcNAc(b1-6)]Man(a1-6)[GlcNAc(b1-3)Gal(b1-4)GlcNAc(b1-3)Gal(b1-4)GlcNAc(b1-3)Gal(b1-4)GlcNAc(b1-2)Man(a1-3)]Man(b1-4)GlcNAc(b1-4)[Fuc(a1-6)]GlcNAc
Outline: as §1

[10] = biological target: GlcNAc(b1-3)Gal(b1-4)GlcNAc(b1-3)Gal(b1-4)GlcNAc(b1-3)Gal(b1-4)GlcNAc(b1-3)Gal(b1-4)GlcNAc(b1-2)[GlcNAc(b1-3)Gal(b1-4)GlcNAc(b1-3)Gal(b1-4)GlcNAc(b1-3)Gal(b1-4)GlcNAc(b1-3)Gal(b1-4)GlcNAc(b1-6)]Man(a1-6)[GlcNAc(b1-3)Gal(b1-4)GlcNAc(b1-3)Gal(b1-4)GlcNAc(b1-3)Gal(b1-4)GlcNAc(b1-3)Gal(b1-4)GlcNAc(b1-2)Man(a1-3)]Man(b1-4)GlcNAc(b1-4)[Fuc(a1-6)]GlcNAc
Outline: as §1

[11] = biological target: GlcNAc(b1-4)GlcNAc(b1-4)GlcNAc(b1-4)GlcNAc(b1-4)GlcNAc
Outline: as §1

[12] = biological target: GlcNAc(b1-4)GlcNAc(b1-4)GlcNAc(b1-4)GlcNAc(b1-4)GlcNAc(b1-4)GlcNAc
Outline: as §1

[13] = biological target: Neu5Ac(a2-3)Gal(b1-3)GlcNAc(b1-2)[Neu5Ac(a2-3)Gal(b1-3)GlcNAc(b1-4)]Man(a1-6)[Neu5Ac(a2-3)Gal(b1-3)GlcNAc(b1-2)Man(a1-3)]Man(b1-4)GlcNAc(b1-4)GlcNAc
Outline: as §1

[14] = biological target: Neu5Ac(a2-3)Gal(b1-3)GlcNAc(b1-6)GalNAc
Outline: as §1

[15] = biological target: Neu5Ac(a2-3)Gal(b1-4)GlcNAc(b1-2)Man(a1-3)[Neu5Ac(a2-6)Gal(b1-4)GlcNAc(b1-2)Man(a1-6)]Man(b1-4)GlcNAc(b1-4)GlcNAc
Outline: as §1

[16] = biological target: Neu5Ac(a2-3)Gal(b1-4)[Fuc(a1-3)]GlcNAc(b1-6)[Gal(b1-3)]GalNAc
Outline: as §1

[17] = biological target: Neu5Ac(a2-3)Gal6S(b1-4)GlcNAc
Outline: as §1

[18] = biological target: Neu5Ac(a2-6)Gal(b1-4)GlcNAc(b1-2)Man(a1-3)[Neu5Ac(a2-6)Gal(b1-4)GlcNAc(b1-2)Man(a1-6)]Man(b1-4)GlcNAc(b1-4)GlcNAc
Outline: as §1

[19] = biological target: Neu5Ac(a2-6)Gal(b1-4)GlcNAc(b1-2)Man(a1-3)[Neu5Ac(a2-6)Gal(b1-4)GlcNAc(b1-2)Man(a1-6)]Man(b1-4)GlcNAc(b1-4)[Fuc(a1-6)]GlcNAc
Outline: as §1

[20] = biological target: Neu5Ac(a2-6)GalNAc(b1-4)GlcNAc6S
Outline: as §1

[21] = biological target: Neu5Ac(a2-8)Neu5Ac(a2-3)Gal(b1-3)GalNAc(b1-4)[Neu5Ac(a2-3)]Gal(b1-4)Glc
Outline: as §1

[22] = biological target: Neu5Ac(a2-8)Neu5Ac(a2-3)[GalNAc(b1-4)]Gal(b1-4)Glc
Outline: as §1

[23] = biological target: Neu5Ac(a2-8)Neu5Ac(a2-8)Neu5Ac(a2-3)[Gal(b1-3)GalNAc(b1-4)]Gal(b1-4)Glc
Outline: as §1

[24] = biological target: Neu5Ac(a2-8)Neu5Ac(a2-8)Neu5Ac(a2-8)Neu5Ac(a2-3)[GalNAc(b1-4)]Gal(b1-4)Glc
Outline: as §1

[25] = biological target: Neu5Ac(a2-8)Neu5Gc(a2-3)Gal(b1-4)GlcNAc
Outline: as §1

B1: OGAA (protein)
chain: MVQKESQATLEERESELSSNPAASAGASLEPPAAPAPGEDNPAGAGGAAVAGAAGGARRFLCGVVEGFYGRPWVMEQRKELFRRLQKWELNTYLYAPKDDYKHRMFWREMYSVEEAEQLMTLISAAREYEIEFIYAISPGLDITFSNPKEVSTLKRKLDQVSQFGCRSFALLFADIDHNMCAADKEVFSSFAHAQVSITNEIYQYLGEPETFLFCPTEYCGTFCYPNVSQSPYLRTVGEKLLPGIEVLWTGPKVVSKEIPVESIEEVSKIIKRAPVIWDNIHANDYDQKRLFLGPYKGRSTELIPRLKGVLTNPNCEFEANYVAIHTLATWYKSNMNGVRKDVVMTDSEDSTVSIQIKLENEGSDEDIETDVLYSPQMALKLALTEWLQEFGVPHQY
- glycan array binding signal (z-score) [1]: -0.088
- glycan array binding signal (z-score) [2]: -0.045
- glycan array binding signal (z-score) [3]: -0.096
- glycan array binding signal (z-score) [4]: -0.075
- glycan array binding signal (z-score) [5]: -0.081
- glycan array binding signal (z-score) [6]: 0.075
- glycan array binding signal (z-score) [7]: -0.094
- glycan array binding signal (z-score) [8]: -0.071
- glycan array binding signal (z-score) [9]: -0.048
- glycan array binding signal (z-score) [10]: -0.029
- glycan array binding signal (z-score) [11]: -0.126
- glycan array binding signal (z-score) [12]: -0.102
- glycan array binding signal (z-score) [13]: 0.068
- glycan array binding signal (z-score) [14]: -0.047
- glycan array binding signal (z-score) [15]: -0.118
- glycan array binding signal (z-score) [16]: -0.025
- glycan array binding signal (z-score) [17]: -0.047
- glycan array binding signal (z-score) [18]: -0.079
- glycan array binding signal (z-score) [19]: -0.088
- glycan array binding signal (z-score) [20]: -0.012
- glycan array binding signal (z-score) [21]: -0.107
- glycan array binding signal (z-score) [22]: -0.086
- glycan array binding signal (z-score) [23]: -0.094
- glycan array binding signal (z-score) [24]: -0.107
- glycan array binding signal (z-score) [25]: -0.042

Source: the supplement of paper PMC8728848
